This is an account of results in PubChem BioAssay (Tox21).

SMILES strings stand for the structures. Values joined by “and” are separate entries in the source; they are usually repeats but may differ in a detail not shown here. Equal entries are not always repeated. Inconclusive results are not listed. Where a structure was tested more than once in an assay, its records may differ in their call. Active and inactive are the calls of the source. Unless noted, calls follow the shape of the dose curve; as a rule, active = well fitted curve in the direction sought with a large enough effect in the repeat runs; inconclusive = weak or mixed curves; inactive = no such curve, though single readings can be large; an effect the other way counts as inactive or inconclusive.

Experiment [1] can be described thus: qHTS assay to identify small molecule antagonists of the estrogen related receptor (ERR) signaling pathway from Tox21 library - cell viability counter screen (AID 1224834). Also: nearly all actives have a fitted effect of over 30% in size. Also: potency is read from the fitted curve at half-maximal effect. A digest of the protocol: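 Fluorescence from CellTiter-Fluor gives the viability read-out, taken 30 min after reagent addition. Before that, ERR cells seeded 6 h earlier were incubated with compounds for 17.5 h at 37 C.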
On the technique in general: qHTS replaces the single test concentration by a dilution series.

Experiment [2] can be described thus: qHTS assay to identify small molecule agonists of the constitutive androstane receptor (CAR) signaling pathway - cell viability counter screen (AID 1224836). Also: nearly all actives have a fitted effect of over 45% in size. Also: potency is read from the fitted curve at half-maximal effect. As to viability change, negative = cytotoxic: series mostly up to about 92 µM. A digest of the protocol:
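HepG2-CYP2B6-hCAR, 2500 cells/well, 4 h pre-incubation; cpd 15 conc + PK11195 0.75 uM final; 23 h, 37 C/5% CO2; CellTiter-Fluor, fluorescence.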

Experiment [3] in a line: qHTS assay to identify small molecule antagonists of the constitutive androstane receptor (CAR) signaling pathway - cell viability counter screen (AID 1224837). Also: nearly all actives have a fitted effect of over 45% in size. Also: potency is read from the fitted curve at half-maximal effect. As to activity change, negative = cytotoxicity: series mostly up to about 92 µM. Put shortly: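 HepG2-CYP2B6-hCAR cells, 2500/well, 4 hr pre-incubation; compound titration, 15 conc.; CITCO 50 nM final; 23 hr, 37 C/5% CO2; CellTiter-Fluor, fluorescence intensity.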
Experiment [4] in a line: qHTS assay to identify small molecule antagonists of the estrogen related receptor signaling pathway with the pleiotropic PPARgamma coactivator (PGC) from Tox21 10K library - cell viability counter screen (AID 1224840; active = well fitted cell-killing curve with a large enough effect in the repeat runs, not every such curve was filed as active; also: nearly all actives have a fitted effect of over 40% in size; also: potency is read from the fitted curve at half-maximal effect). A digest of the protocol:
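PGC/ERR cells, 2,000/well; 6 h pre-incubation 37 C/5% CO2; cpd in DMSO via pin tool; 17.5 h 37 C; CellTiter-Fluor, 30 min; fluorescence.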

In experiment [5] the target is Nuclear receptor subfamily 1 group I member 3 (Homo sapiens) (UniProt Q14994). As to the kind of experiment: qHTS assay to identify small molecule agonists of the constitutive androstane receptor (CAR) signaling pathway (AID 1224839). Also: nearly all actives have a fitted effect of over 15% in size. Also: potency is read from the fitted curve at half-maximal effect. A digest of the protocol:
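HepG2-CYP2B6-hCAR cells, 2500/well, 4 h pre-incubation; compounds 15 conc.; PK11195 0.75 uM final; 24 h, 37 C/5% CO2; ONE-Glo luciferase read.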

The nature of experiment [6]: qHTS assay to identify small molecule antagonists of the estrogen related receptor signaling pathway with the pleiotropic PPARgamma coactivator (PGC) from Tox21 10K library (AID 1224841; call rule not given here; also: actives are mostly falling curves and most rising ones were filed inactive; nearly all actives have a fitted effect of over 50% in size; also: potency is read from the fitted curve at half-maximal effect). Put shortly:
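PGC/ERR cell line, 2,000 cells/well; 6 h pre-incubation 37 C/5% CO2; compounds (DMSO) pinned in; 18 h, 37 C; One-Glo, 30 min RT; luminescence.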

Experiment [7] can be described thus: qHTS assay to identify small molecule agonists of the estrogen related receptor signaling pathway with the pleiotropic PPARgamma coactivator (PGC) from Tox21 10K library (AID 1224842). Also: nearly all actives have a fitted effect of over 15% in size. Put shortly: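 PGC/ERR reporter cell line, 2,000 cells per well, incubated 6 h at 37 C before 23 nL compound in DMSO was added. After 18 h at 37 C, One-Glo luminescence read following 30 min at room temperature.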

For experiment [8], the target named is Nuclear receptor subfamily 1 group I member 3 (Homo sapiens) (UniProt Q14994). As to the kind of experiment: qHTS assay to identify small molecule antagonists of the constitutive androstane receptor (CAR) signaling pathway (AID 1224838).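 Also: HepG2 cells stably expressing hCAR with CYP2B6 luciferase reporter stimulated by CITCO; nearly all actives have a fitted effect of over 40% in size.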 Also: potency is read from the fitted curve at half-maximal effect. A digest of the protocol: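 HepG2-CYP2B6-hCAR cells; 4 h pre-incubation; cpd (15 conc) + CITCO 50 nM final; 24 h, 37 C/5% CO2; ONE-Glo, luminescence.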
Chain of Nuclear receptor subfamily 1 group I member 3 (Homo sapiens) (Q14994 whole entry, looked up): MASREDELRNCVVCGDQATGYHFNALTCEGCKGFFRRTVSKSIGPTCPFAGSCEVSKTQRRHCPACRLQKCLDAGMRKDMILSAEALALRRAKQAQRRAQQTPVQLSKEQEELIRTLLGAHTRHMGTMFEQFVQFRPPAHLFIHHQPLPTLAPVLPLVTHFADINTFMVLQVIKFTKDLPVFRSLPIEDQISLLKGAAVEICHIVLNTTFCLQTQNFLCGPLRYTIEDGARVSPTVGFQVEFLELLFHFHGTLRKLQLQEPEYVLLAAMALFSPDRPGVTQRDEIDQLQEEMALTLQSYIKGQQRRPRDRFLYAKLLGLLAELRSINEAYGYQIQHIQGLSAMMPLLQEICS

Experiment [9] has as its target Thyrotropin receptor (Homo sapiens) (UniProt P16473). As to the kind of experiment: qHTS assay to identify small molecule agonists of the thyroid stimulating hormone receptor (TSHR) signaling pathway (AID 1224843; calls by dose curve; also: nearly all actives have a fitted effect of over 45% in size; also: potency is read from the fitted curve at half-maximal effect). Put shortly: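 TSHR-HEK293 cells in agonist mode, 30 min room-temperature step, then cAMP measured by competitive HTRF (cAMP-d2 with anti-cAMP cryptate) after 1 h at room temperature. Tested at 15 concentrations in triplicate.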
% is scaled to controls: 0 for no effect and ±100 for the full control effect.

Chain of Thyrotropin receptor (Homo sapiens) (P16473 whole entry, looked up): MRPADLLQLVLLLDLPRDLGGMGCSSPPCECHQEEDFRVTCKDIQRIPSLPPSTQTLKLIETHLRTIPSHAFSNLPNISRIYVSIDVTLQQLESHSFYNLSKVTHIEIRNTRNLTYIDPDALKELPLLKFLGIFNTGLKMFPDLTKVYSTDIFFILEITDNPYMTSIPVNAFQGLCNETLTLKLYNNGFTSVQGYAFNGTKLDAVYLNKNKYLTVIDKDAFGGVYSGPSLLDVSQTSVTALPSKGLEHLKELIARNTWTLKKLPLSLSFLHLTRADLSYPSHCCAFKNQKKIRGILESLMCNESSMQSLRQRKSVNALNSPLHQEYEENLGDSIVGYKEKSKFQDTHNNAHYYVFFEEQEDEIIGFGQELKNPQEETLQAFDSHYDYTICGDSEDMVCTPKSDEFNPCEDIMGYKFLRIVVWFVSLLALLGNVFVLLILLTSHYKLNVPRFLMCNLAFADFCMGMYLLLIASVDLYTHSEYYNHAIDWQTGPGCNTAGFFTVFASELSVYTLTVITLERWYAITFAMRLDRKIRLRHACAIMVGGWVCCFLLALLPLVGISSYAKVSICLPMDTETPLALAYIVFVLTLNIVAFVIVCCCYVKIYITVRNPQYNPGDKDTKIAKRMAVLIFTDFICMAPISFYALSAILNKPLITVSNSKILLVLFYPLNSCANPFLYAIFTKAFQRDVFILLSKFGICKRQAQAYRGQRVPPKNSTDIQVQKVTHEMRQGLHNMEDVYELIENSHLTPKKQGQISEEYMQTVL

`CC(=O)[O-].CC(=O)[O-].[Co+2]`: the Potency entry in experiment [1], in [2], in experiment [3] and in experiment [4] was “inactive” in each case.
As for `Oc1ccc([C@H]2CNCc3c2ccc(O)c3O)cc1O`, the Potency result in [1], in [2], in experiment [3], in [5], in experiment [4] and in experiment [6] was “inactive” throughout. In addition, the Potency entry in experiment [7] was “inactive”.
Turning to `O=C1C(Cl)=C(Cl)C(=O)C(Cl)=C1Cl`, the Potency in experiment [1] is 34.2 µM (active) and 30.6 µM (active); in experiment [4] it was 54.3 µM (active) and inactive; in experiment [6], 60.9 µM (active) and inactive; in [9] it was 27.2 µM (active). Further, the Potency result in experiment [3], in experiment [8], in [5] and in experiment [7] was “inactive” throughout.
As for `ClC1=C(Cl)[C@]2(Cl)[C@@H]3[C@H]4C[C@H]([C@@H]5O[C@H]45)[C@@H]3[C@@]1(Cl)C2(Cl)Cl`, the Potency entry in experiment [1], in [2], in experiment [3], in [4] and in experiment [7] was “inactive” each time. For the same compound, the Potency in experiment [9] was 4.32 µM (active).
In the case of `BrCC(Br)(Br)Br`, the Potency entry in experiment [1], in experiment [2], in experiment [3], in experiment [5], in experiment [4] and in experiment [6] was “inactive” each time. Besides, in experiment [7], the Potency result is “inactive”.
Take `[Cl-].[Cl-].[Sn+2]`: the Potency entry in experiment [1], in [2], in [3] and in experiment [4] was “inactive” in each case.
For the compound `O.O.O.O.O.O.O=S(=O)([O-])[O-].[Ni+2]`, the Potency entry in experiment [1], in experiment [2], in [3] and in [4] was “inactive” throughout.
As to `CCN(CC)Cc1nccn1-c1ccc([N+](=O)[O-])cc1C(=O)c1ccccc1Cl`, the Potency entry in experiment [1], in experiment [4], in [6], in experiment [7] and in experiment [9] was “inactive” throughout. Besides, the Potency in experiment [3] is 26.6 µM (active).
In the case of `CNC(=O)Oc1cc(C)cc(C(C)C)c1`, the Potency result in [1], in experiment [2], in experiment [3], in experiment [8], in experiment [4] and in [6] was “inactive” each time. Moreover, the Potency result in [7] is “inactive”.
`S=C=Nc1ccccc1`: the Potency result in experiment [1], in experiment [2], in experiment [3], in experiment [8] and in experiment [4] was “inactive” in each case.
Take `CC(=O)[O-].CC(=O)[O-].CC(=O)[O-].[Cr+3]`: the Potency result in experiment [1], in experiment [2], in experiment [3] and in [4] was “inactive” throughout.
With `CC(=O)O.CC(=O)O.CC(=O)O.CC(=O)O.CC(=O)O.CC(=O)O.CC(=O)O.O.O.[Cr].[Cr].[Cr]`, the Potency result in experiment [1], in experiment [2], in experiment [3] and in experiment [4] was “inactive” each time.
For the compound `CCOP(=O)(OCC)Oc1nc(Cl)c(Cl)cc1Cl`, the Potency entry in [1], in [2], in [3], in [5], in experiment [4] and in experiment [9] was “inactive” throughout.
Regarding `O.O.O.O.O.O.O.O=S(=O)([O-])[O-].[Co+2]`, the Potency entry in [1], in experiment [2], in [3] and in experiment [4] was “inactive” each time.
Regarding `C1=CCC=C1`, the Potency entry in [1], in [2], in experiment [3] and in [4] was “inactive” in each case.
For `C=CCOC(=O)c1ccccc1N`, the Potency result in [1], in experiment [2], in experiment [3], in [4], in experiment [6] and in experiment [7] was “inactive” throughout. For the same compound, the Potency entry in experiment [9] is “inactive”.
Consider `CC(=O)[O-].CC(=O)[O-].CC(=O)[O-].[Sb+3]`, for which the viability change, negative = cytotoxic in [1] was 0.176% [at 3.27 µM] (inactive); in experiment [2], -15.6% [at 3.27 µM] (inactive); in [4], 3.7% [at 3.27 µM] (inactive). Further, the activity change, negative = cytotoxicity in experiment [3] was -10.2% [at 3.26 µM] (inactive).
On to `CN(C)c1ccc(N)cc1`, for which the Potency in [1] was 23.7 µM (active); in experiment [2], 59.6 µM (active); in [3], 53.2 µM (active); in experiment [5], 9.45 µM (active); in experiment [4] it was 26.6 µM (active).
Regarding `O=C(Nc1ccc(F)cc1F)c1cccnc1Oc1cccc(C(F)(F)F)c1`, the Potency entry in experiment [1], in experiment [3], in experiment [4] and in experiment [6] was “inactive” throughout. In addition, the Potency in experiment [9] is 37.8 µM (active).
As to `CC(C)=CCN1CC[C@@]2(C)c3cc(O)ccc3C[C@@H]1[C@@H]2C`, the Potency entry in experiment [1], in [2], in [3], in [4] and in experiment [9] was “inactive” each time.
Regarding `Cc1cccc(Cc2cnc[nH]2)c1C`, the Potency entry in [1], in experiment [2], in experiment [3], in experiment [5], in [4] and in [9] was “inactive” each time.
Consider `O=C1C[C@@H]2OCC=C3CN4CC[C@]56c7ccccc7N1[C@H]5[C@H]2[C@H]3C[C@H]46`, for which the Potency entry in experiment [1], in experiment [4], in experiment [7] and in experiment [9] was “inactive” each time.
`CNN`: the Potency result in experiment [1], in experiment [2], in experiment [3] and in experiment [4] was “inactive” throughout.
For `CSSC`, the Potency entry in experiment [1], in [5], in [4], in experiment [6], in experiment [7] and in experiment [9] was “inactive” throughout. For the same compound, in experiment [8], the Potency is 22 µM (active).
For the compound `CN1CCc2cc(Cl)c(O)cc2[C@H]2c3ccccc3CC[C@@H]21`, the Potency result in [1], in experiment [8], in experiment [5], in experiment [4], in [6] and in experiment [7] was “inactive” each time. For the same compound, in [9], the Potency entry is “inactive”.
`CC(=O)[O-].CC(=O)[O-].O.O.[Zn+2]`: the Potency result in experiment [1], in [2], in [3] and in experiment [4] was “inactive” in each case.
For `O=S1OCC2C(CO1)C1(Cl)C(Cl)=C(Cl)C2(Cl)C1(Cl)Cl` (stereo unspecified), the Potency was 54.5 µM (active) in [1]; 30.7 µM (active) and 17.2 µM (active) in experiment [5]; 4.33 µM (active) and 8.63 µM (active) in experiment [9]. The Potency entry in experiment [2] and in [3] was “inactive” in each case.
For `Cc1ccc2cc3c(ccc4ccccc43)c3c2c1CC3`, the Potency result in experiment [1], in [2], in experiment [5], in experiment [4] and in [9] was “inactive” each time. For the same compound, the Potency in experiment [8] is 0.865 µM (active).
`O=NN(CCO)CCO`: the Potency result in experiment [1], in [2], in experiment [3], in experiment [4], in experiment [6] and in [7] was “inactive” throughout. Further, the Potency result in [9] is “inactive”.
